Activity calls are given as the source filed them. Rule for the calls: active = hit-call score of the fitted dose curve at least 0.9, where 1 is the maximum; inactive = score below 0.9.
What was measured:
[1] = read-out: Transforming growth factor beta 1 (TGFb1), TGFB1 (gene 7040); assay: BSK_KF3CT_TGFb1: BioMAP Diversity Plus: KF3CT Assay for Transforming growth factor beta 1 (TGFb1) Biomarker Activity (AID 2283072); details: primary human keratinocytes with fibroblasts; actives raise or lower the signal
Method in brief: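 Read-out: ELISA for TGF-b1 in keratinocyte/foreskin fibroblast human skin co-culture, 24 h after dosing; bidirectional curve fit vs DMSO baseline; gain or loss of signal scored.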

[2] = read-out: C-C motif chemokine 2 (Homo sapiens) (UniProt P13500); assay: BSK_KF3CT_MCP1: BioMAP Diversity Plus: KF3CT Assay for Monocyte Chemoattractant Protein 1 (MCP1/CCL2) Biomarker Activity (AID 2283073); details: primary human keratinocytes with fibroblasts; actives raise or lower the signal
Method in brief: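 Keratinocytes and foreskin fibroblasts were co-cultured, dosed with chemical, and sampled 24 h later. MCP-1 was quantified by ELISA, and the endpoint was analyzed with bidirectional fitting using DMSO as negative control.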

[3] = read-out: urokinase plasminogen activator (uPA), PLAU (gene 5328); assay: BSK_KF3CT_uPA: BioMAP Diversity Plus: KF3CT Assay for urokinase plasminogen activator (uPA) Biomarker Activity (AID 2283075); details: primary human keratinocytes with fibroblasts; actives raise or lower the signal
Method in brief: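 Skin co-culture (keratinocytes + foreskin fibroblasts), human primary; 24 h post-dose; uPA by ELISA; gain/loss fit vs DMSO baseline.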

CD40, CD40 (gene 958) = assay: BSK_LPS_CD40: BioMAP Diversity Plus: LPS Assay for CD40 Biomarker Activity (AID 2283076); details: primary human HUVEC with PBMC; actives raise or lower the signal
Method in brief: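 CD40 signal, measured by ELISA, is fitted in both directions relative to DMSO vehicle. The system is an LPS-driven human vascular primary co-culture of endothelial cells and PBMC, sampled 24 h after compound addition.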

[4] = read-out: E-selectin (Homo sapiens) (UniProt P16581); assay: BSK_LPS_Eselectin: BioMAP Diversity Plus: LPS Assay for Eselectin Biomarker Activity (AID 2283077); details: primary human HUVEC with PBMC; actives raise or lower the signal
Method in brief: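 Signal of E-selectin, detected by ELISA, served as the endpoint; cells were umbilical vein endothelium with PBMC, read 24 h after treatment. DMSO defined baseline, and both increases and decreases were fitted.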

[5] = read-out: Interleukin-8 (IL8), CXCL8 (gene 3576); assay: BSK_LPS_IL8: BioMAP Diversity Plus: LPS Assay for Interleukin-8 (IL8) Biomarker Activity (AID 2283078); details: primary human HUVEC with PBMC; actives raise or lower the signal
Method in brief: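 Endothelial cells and PBMC from human donors are co-cultured, treated with chemicals and LPS, then assayed for IL-8 by ELISA after 24 h. Parallel SRB staining (0.1% SRB after 10% TCA fixation, 560 nm) flags cytotoxicity.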

[6] = BSK_LPS_SRB: Viability Assessment in the BioMAP Diversity Plus: LPS Assay (AID 2283079); details: primary human HUVEC with PBMC;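 note: total protein by sulforhodamine B absorbance as a cytotoxicity measure; measured one day after compound addition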
Method in brief: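 Overt cytotoxicity was gauged by sulforhodamine B total-protein staining in a primary human vascular endothelial and mononuclear cell co-culture 24 h post-dosing. Activity was fitted in both directions relative to DMSO.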

[7] = read-out: Interleukin-1 alpha (IL1a), IL1A (gene 3552); assay: BSK_LPS_IL1a: BioMAP Diversity Plus: LPS Assay for Interleukin-1 alpha (IL1a) Biomarker Activity (AID 2283080); details: primary human HUVEC with PBMC; actives raise or lower the signal
Method in brief: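 Measured: IL-1 alpha via ELISA at 24 h in LPS-activated human umbilical vein endothelium–PBMC co-culture. Baseline: DMSO, bidirectional fitting.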

[8] = read-out: Monocyte Chemoattractant Protein-1 (MCP1), CCL2 (gene 6347); assay: BSK_LPS_MCP1: BioMAP Diversity Plus: LPS Assay for Monocyte Chemoattractant Protein-1 (MCP1) Biomarker Activity (AID 2283081); details: primary human HUVEC with PBMC; actives raise or lower the signal
Method in brief: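 LPS-stimulated HUVEC/PBMC co-culture; chemical, 24 h; MCP-1 by ELISA; bidirectional fit vs DMSO; cytotoxicity via SRB (0.1% stain, 10% TCA fix, 560 nm) in parallel wells.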

[9] = read-out: Matrix Metallopeptidase 9 (MMP9), MMP9 (gene 4318); assay: BSK_KF3CT_MMP9: BioMAP Diversity Plus: KF3CT Assay for Matrix Metallopeptidase 9 (MMP9) Biomarker Activity (AID 2283074); details: primary human keratinocytes with fibroblasts; actives raise or lower the signal;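 for AC50: MMP9 protein level quantified by ELISA in the co-culture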
Method in brief: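 ELISA read-out of MMP-9 at 24 h post-dosing in a co-culture of human skin keratinocytes and foreskin fibroblasts. Gain or loss of signal was fitted in both directions against DMSO.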

Chain of E-selectin (Homo sapiens) (P16581 whole entry, looked up): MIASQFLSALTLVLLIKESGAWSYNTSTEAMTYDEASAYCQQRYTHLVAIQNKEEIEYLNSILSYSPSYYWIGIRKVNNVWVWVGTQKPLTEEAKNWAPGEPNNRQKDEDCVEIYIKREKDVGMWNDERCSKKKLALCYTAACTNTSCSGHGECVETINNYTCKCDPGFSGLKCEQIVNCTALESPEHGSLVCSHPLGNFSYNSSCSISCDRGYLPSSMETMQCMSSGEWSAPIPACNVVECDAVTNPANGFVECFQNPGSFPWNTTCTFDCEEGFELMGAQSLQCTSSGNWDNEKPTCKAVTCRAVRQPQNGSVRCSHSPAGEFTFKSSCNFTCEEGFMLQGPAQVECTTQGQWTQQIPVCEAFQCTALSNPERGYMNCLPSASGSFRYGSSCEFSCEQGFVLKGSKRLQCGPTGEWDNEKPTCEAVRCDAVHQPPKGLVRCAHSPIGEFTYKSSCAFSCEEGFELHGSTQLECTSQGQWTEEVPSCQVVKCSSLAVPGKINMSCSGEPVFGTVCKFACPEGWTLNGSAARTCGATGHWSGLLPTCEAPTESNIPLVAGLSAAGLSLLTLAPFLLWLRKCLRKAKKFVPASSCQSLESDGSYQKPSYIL

SMILES	outcome [1]	outcome [2]	outcome [3]	AC50 (CD40, CD40 (gene 958))	outcome [4]	AC50 [5]	outcome [6]	outcome [7]	outcome [8]	outcome [9]	outcome (CD40, CD40 (gene 958))	outcome [5]	AC50 [6]	AC50 [1]	AC50 [2]	AC50 [9]	AC50 [3]	AC50 [7]
CCCCCOC(=O)COc1cc(N2C(=O)C3=C(CCCC3)C2=O)c(F)cc1Cl	inactive	inactive	inactive	16 µM (active)	inactive	20 µM (active)	inactive	inactive	inactive	–	–	–	–	–	–	–	–	–
CCC(C)OC(=O)N1CCCCC1CCO (stereo not given)	inactive	inactive	inactive	–	–	–	inactive	inactive	inactive	inactive	inactive	inactive	–	–	–	–	–	–
CCN(Cc1c(F)cccc1Cl)c1c([N+](=O)[O-])cc(C(F)(F)F)cc1[N+](=O)[O-]	inactive	inactive	inactive	9.02 µM (active)	–	13.6 µM (active)	–	inactive	inactive	inactive	–	–	14.1 µM (active)	–	–	–	–	–
CCCOC(=O)NCCCN(C)C	inactive	inactive	inactive	–	inactive	–	inactive	inactive	inactive	inactive	inactive	inactive	–	–	–	–	–	–
CCCN(CCC)c1c([N+](=O)[O-])cc(C(F)(F)F)c(N)c1[N+](=O)[O-]	–	–	–	–	inactive	–	–	inactive	inactive	–	inactive	inactive	13.8 µM (active)	32.1 µM (active)	30.5 µM (active)	33.6 µM (active)	37.3 µM (active)	–
CCCCC(CC)CN1C(=O)C2C3C=CC(C3)C2C1=O (stereo not given)	inactive	inactive	inactive	11.6 µM (active)	inactive	–	–	inactive	inactive	inactive	–	inactive	3.97 µM (active)	–	–	–	–	–
CCCCOC(=O)[C@@H](C)Oc1ccc(Oc2ccc(C(F)(F)F)cn2)cc1	inactive	inactive	inactive	–	inactive	–	inactive	inactive	inactive	–	inactive	inactive	–	–	–	–	–	–
CN(C)C(=O)Nc1ccc(Cl)c(Cl)c1	inactive	inactive	inactive	–	inactive	–	inactive	inactive	inactive	–	inactive	inactive	–	–	–	–	–	–
CSC(=O)c1cccc2nnsc12	inactive	inactive	inactive	–	–	–	inactive	inactive	inactive	inactive	inactive	inactive	–	–	–	–	–	–
CCC(O)=C1C(=O)CC(C(=O)O)CC1=O (stereo not given)	inactive	inactive	inactive	–	inactive	–	inactive	inactive	inactive	inactive	inactive	inactive	–	–	–	–	–	–
COC(=O)c1ccccc1C(=O)O	inactive	–	inactive	–	inactive	–	inactive	inactive	inactive	–	inactive	inactive	–	–	0.726 µM (active)	–	–	–
CCCCC(CC)COC(=O)c1ccccc1C(=O)O (stereo not given)	inactive	inactive	inactive	–	–	–	inactive	inactive	inactive	inactive	inactive	inactive	–	–	–	–	–	–
C#C[C@]1(O)CC[C@H]2[C@@H]3CCC4=CC(=O)CC[C@@H]4[C@H]3CC[C@@]21CC	inactive	inactive	inactive	–	inactive	–	inactive	inactive	inactive	–	inactive	inactive	–	–	–	–	–	–
CC(C)(C)[C@@H](O)[C@@H](Cc1ccc(Cl)cc1)n1cncn1	inactive	inactive	inactive	–	–	–	inactive	–	inactive	inactive	inactive	inactive	–	–	–	–	–	3.97 µM (active)

From PubChem BioAssay (EPA / NIEHS)
